# PubChem BioAssay
# Biological target: Torsin-1A (Homo sapiens) (UniProt O14656)
# Experiment: small-molecule binders of mutant TOR1A in lysate, primary screen, cell lysate, small-molecule microarray, COS7 lysate, 635/667 nm fluorescence (AID 1150);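 further: score pools 667 nm emission and signal to noise measuring lysate protein binding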
# Details: COS7 hTOR1A mutant lysate, 635 nm fluorescence, higher = more signal
# Sequence of Torsin-1A (Homo sapiens) (O14656 whole entry, looked up): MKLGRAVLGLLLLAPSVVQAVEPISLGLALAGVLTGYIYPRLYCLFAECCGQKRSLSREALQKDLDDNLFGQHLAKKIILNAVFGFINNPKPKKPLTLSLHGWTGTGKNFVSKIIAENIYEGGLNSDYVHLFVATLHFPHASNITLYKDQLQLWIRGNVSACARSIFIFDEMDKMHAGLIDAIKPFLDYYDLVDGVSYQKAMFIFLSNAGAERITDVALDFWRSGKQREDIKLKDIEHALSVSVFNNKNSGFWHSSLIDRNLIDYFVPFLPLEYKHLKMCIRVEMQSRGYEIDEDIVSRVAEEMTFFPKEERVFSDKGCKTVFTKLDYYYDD
row,SMILES,composite z-score
1,COCCOC(=O)N1C(=O)[C@@]2(c3cc(C#CCC(C(=O)OC)C(=O)OC)ccc31)[C@H](C(N)=O)[C@H]1C(=O)O[C@H](c3ccccc3)[C@H](c3ccccc3)N1[C@@H]2c1ccc(O)cc1,0.919
2,COc1cc(OC)c(C(O)C2C=CC3C(=O)N(c4ccccc4)C(=O)C3N2Nc2ccc(C(C)C)cc2)cc1Br (stereo unspecified),0.345
3,C#CCN1[C@@H](Cc2ccccc2)C(=O)O[C@H](Cc2ccccc2)[C@@H]1/C=C/C1CC1,0.84
4,CN(C)CCCNC(=O)[C@@H]1c2ccccc2C(=O)N(Cc2ccccc2C(F)(F)F)[C@H]1c1ccc(CO)cc1,-0.0393
5,COc1ccc([Si](C)(C)[C@H]2[C@H](CCO)O[C@@]3(C(=O)N(Cc4ccc(NC(=O)[C@H](C)O)cc4)c4ccccc43)[C@@H]2C)cc1,0.753
6,CCOC(=O)C[C@H]1[C@H](OC(=O)c2ccccc2-c2ccccc2)[C@@H](NC(=O)c2ccc3ccccc3c2)c2cc(OCCCO)ccc2N1C(=O)Cc1ccc(OC)cc1,0.768
7,COCCCN1C(=O)[C@@]2(c3ccc([N+](=O)[O-])cc3)CC(=O)N(CC34CC5CC(CC(C5)C3)C4)[C@@H]2c2ccc(CO)cc21,-0.0458
8,C=C1C(=O)C=C2CN(C(=O)c3ccccc3)[C@@](Cc3ccc(OC)cc3)(C(=O)OC)[C@@H]12,0.319
9,C=CCNC(=O)[C@H]1[C@@H]2C(=O)O[C@@H](c3ccccc3)[C@@H](c3ccccc3)N2[C@@H](c2ccc(OCCO)cc2)[C@]12C(=O)Nc1ccccc12,0.841
10,COCCOC(=O)N1C(=O)[C@@]2(c3ccccc31)[C@H](c1ccc(O)cc1)N1[C@H](c3ccccc3)[C@H](c3ccccc3)OC(=O)[C@H]1[C@@H]2C(=O)N1CCCCCCC1,2.13
11,C[N+](C)(C)CCCCNC(=O)[C@H]1C[C@H]2C(=O)N[C@@H](Cc3ccccc3)C(=O)N2[C@H]1c1cccc(OCCO)c1,0.342
12,CC(C)[Si](C#CCCc1ccccc1)(O[C@H](c1ccccc1)c1cn(Cc2ccccc2)nn1)C(C)C,0.484
13,COc1ccc([Si](C)(C)[C@@H]2[C@@H](CC(=O)N3Cc4ccccc4C[C@H]3CO)O[C@]3(C(=O)N(Cc4cccc(N5CCOC5=O)c4)c4ccccc43)[C@H]2C)cc1,0.737
14,CN1C(=O)[C@@H]2[C@@H](CC(COc3ccccc3)=C3[C@@H](CCc4ccccc4)OB(O)C[C@@H]32)C1=O,0.0191
15,COc1cc(C(O)C2C=CC3C(=O)N(c4ccccc4)C(=O)C3N2Nc2ccccc2F)cc(OC)c1OC (stereo unspecified),0.8
16,CCCCN1CC=CC23O[C@@H]4/C=C\CCCOC(=O)C4[C@H]2C(=O)N(C(CO)C(C)C)[C@@H]3C1=O (stereo partly specified),-0.455
17,O=C1N(CCS(=O)(=O)c2ccccc2)c2ccccc2C[C@]12N=C(c1ccc(OCCCO)cc1)O[C@@H]2c1ccccc1,1.41
18,O=C1NC(=O)C2C1C=CC(C(O)c1ccc([N+](=O)[O-])cc1)N2Nc1ccccn1 (stereo unspecified),-0.306

row,SMILES,composite z-score
1,O=C1[C@H]2C=C(I)[C@H](C[C@@H]2OCCCCCCO)[C@@]12CO2,0.541
2,CN(C)C(=O)[C@]1(Cc2ccccc2)N=C(c2ccc(OCCCO)cc2)O[C@@H]1c1ccccc1CN=[N+]=[N-],0.737
3,Cc1ccc(C(C)CC(O)C2C=CC3C(=O)N(C)C(=O)C3N2Nc2ccccc2)o1 (stereo unspecified),-0.139
4,CCCCCCc1nc(-c2ccc(-c3ccc(Cl)c(Cl)c3)o2)cc2c1[Si](C(C)C)(C(C)C)OC2,-0.526
5,CC1CC/C=C\[C@H]2OC34C=CCN(c5ccc(Cl)cc5)C(=O)[C@H]3N(CCCCCCO)C(=O)[C@]4(C)C2C(=O)O1 (stereo partly specified),-1.7
6,C=C(CCCC)/C(=C/C[C@H](OC(=O)c1ccncc1)c1cccc(OCCO)c1)c1cnc2ccccc2c1,0.706
7,C[C@@H]1ON(c2ccccc2)[C@H](c2ccccc2)[C@H]1C(=O)O,-0.115
8,CCOC(=O)C1=CC[C@@H](c2ccc(OC)cc2)N(S(=O)(=O)c2ccc(C)cc2)[C@H]1CC,0.714
9,COC(=O)[C@@]1(Cc2ccc(OC)cc2)[C@H]2c3cc(C(=O)N(C)C)[nH]c3C[C@H]2CN1C(=O)c1ccccc1,-0.369
10,CCCCC(O)C1C=CC2C(=O)N(c3ccccc3)C(=O)C2N1Nc1ccccc1 (stereo unspecified),0.0691
11,CC(C)OC(=O)CC(=O)CC(O)c1cccc([N+](=O)[O-])c1 (stereo unspecified),2.75
12,O=C1NC(=O)C2C1C=CC(C(O)c1ccc(B(O)O)cc1)N2Nc1ccc(Cl)cc1Cl (stereo unspecified),-0.147
13,O=C1c2ccccc2[C@@]2(Cc3ccccc3N(Cc3ccccc3)C2=O)[C@H](c2ccc(CO)cc2)N1Cc1ccccc1Cl,0.454
14,CO[C@H]1O[C@H](CO)[C@@H](OC(=O)Nc2ccccc2)[C@H](OC(=O)Nc2ccccc2)[C@H]1OC(=O)Nc1ccccc1,1.07
15,COCCCNC(=O)[C@@]1(CCS(=O)(=O)c2ccccc2)COC(c2ccc(OCCCO)cc2)=N1,1.49
16,COc1ccc(C(O)C2C=CC3C(=O)NC(=O)C3N2Nc2ccc(Cl)cc2Cl)c2ccccc12 (stereo unspecified),0.275
17,O=C1C[C@@](C(=O)O)(c2ccc([N+](=O)[O-])cc2)[C@@H](c2ccc(CO)cc2)N1C1CCCCC1,0.371
18,CC(C)(C)N1CC=CC23O[C@@H]4/C=C\CCCOC(=O)C4[C@H]2C(=O)N(CCCCCO)[C@@H]3C1=O (stereo partly specified),-1.33
